The campaign covered roughly 330,000 compounds. About 1,900 (0.58%) were called active. Inconclusive results (about 4%) are left out. The list is a sample of the results. Measured potencies and affinities stand elsewhere. Unmarked numbers belong to inactive results. Rule as the data show it: inconclusive = inhibition above about 70% without an active follow-up result; inactive = below that.

The nature of the experiment: M. tuberculosis growth inhibition, HTS (AID 449762).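 Also: bacterial growth assessed after seven days of incubation.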 The note with it: M. tuberculosis H37Rv growth inhibition, 7H9 media; at 25 µM; stronger effect = higher value.
As for `CCOC(=O)c1nc(C)c(C(C)=O)s1`, the inhibition (as a rule, the relative decrease from the control value, in per cent) was -0.23%.
To `C=CCN(C/C(=N\O)c1sc(C(=O)OCC)nc1C)c1cccc(Br)c1` belongs 62.6%; to `CCOC(=O)c1c(C)[nH]c(C(=O)OCC(=O)NCc2ccc(F)cc2)c1C`, -3.74%; to `COc1ccc(OC)c(Nc2nc(-c3sc(N)nc3C)cs2)c1`, 65.1%.
Next, `COc1ccc(Nc2nc(-c3sc(C)nc3C)cs2)cc1`: 11.6%.
As to `CCNC(=O)N(CCOC)CC1CCCN(C2Cc3ccccc3C2)C1` (configuration not stated), the inhibition was -1.33%.
Consider `Cc1cccc(CCNS(=O)(=O)c2ccc(S(=O)(=O)N3CCC(C)CC3)cc2)c1`, for which the inhibition was -1.34%.
In the case of `O=C1C(=C(O)c2ccccc2)C(=O)c2ccccc21`, the inhibition was 4.16%.
To `COC1=C(c2ccccc2)C(=O)c2ccccc2C1=O` belongs 5.34%; to `CC(=O)Nc1ccc(S(=O)(=O)NC2(C(F)(F)F)NC(=O)N(c3ccccc3F)C2=O)cc1` (configuration not stated), -8.69%; to `Cc1cc(OCCCCOc2ccc(S(N)(=O)=O)c(C)c2)ccc1S(N)(=O)=O`, 20.1%.
With `CCOc1ccc2c(c1)C(=O)c1cc(OCC(=O)O)ccc1-2`, the inhibition was 1.9%.
To `CCc1cc(=O)oc2cc(C)cc(OC(=O)c3ccco3)c12` belongs 4.45%; to `CCc1nnc(NC(=O)c2c(C)nn(-c3ccccc3)c2Cl)s1`, 25.5%; to `Cc1nn(-c2ccccc2)c(Cl)c1C(=O)Nc1nnc(C2CCCC2)s1`, 38.7%.
To `O=C(NCc1ccccc1)Nc1cccn(Cc2cccc(F)c2)c1=O` belongs 5.8%.
`COC(=O)[C@@]1(Cc2ccccc2)C=C[C@@H](C)N1C(C)=O`: the inhibition was -1.39%.
Next, `CC(NC(=S)NCCN1CCOCC1)C12CC3CC(CC(C3)C1)C2` (configuration not stated): -0.91%; `COC(=O)C1=C(C)N(Cc2ccccc2)C(=NCc2ccccc2)N[C@H]1c1ccccc1`: 28.6%; `COC(=O)C1=C(C)N(Cc2ccccc2)C(=NCc2cc(OC)c(OC)c(OC)c2)N[C@H]1c1ccccc1`: -1.97%.
For `CSc1ncccc1C(=O)NCc1ccc(C)cc1`, the inhibition was -4.41%.
On to `O=c1c([N+](=O)[O-])cc(C(F)(F)F)cn1Cc1c(Cl)cccc1Cl`, for which the inhibition was 27.9%.
Turning to `COC(=O)c1ccc(Cn2cc(C(F)(F)F)ccc2=O)cc1`, the inhibition was 38.8%.
For `Cc1c(S(=O)(=O)Nc2ccc(Br)cc2)c(=O)n(C)c(=O)n1C`, the inhibition is 1.85%.
Regarding `C=C(C)c1cccc(C(C)(C)NC(=O)N(Cc2ccccc2)Cc2ccco2)c1`, the inhibition was 0.97%.
To `Cc1c(CCC(=O)NCCCn2ccnc2)c(=O)oc2cc3occ(C(C)(C)C)c3cc12` belongs 19.4%; to `Cc1coc2c(C)c3oc(=O)c(CCC(=O)NCCCn4ccnc4)c(C)c3cc12`, 3.77%.
Take `CCc1cccc(NS(=O)(=O)c2ccc3c(c2)N(C)CCO3)c1`: the inhibition is 3.34%.
As for `CC1=C(C(=O)OCCC#N)C(c2cc3c(cc2Br)OCO3)NC(=O)N1` (configuration not stated), the inhibition was 0.64%.
For the compound `CCCCCCCCC(=O)N/N=C(\C)c1cccnc1`, the inhibition is 7.1%.
For the compound `C=CCNC(=S)N/N=C(\C)c1cccnc1`, the inhibition was -7.58%.
To `C=CCNC(=S)N/N=C(\C)c1cccc(NC(C)=O)c1` belongs -1.22%; to `CCCCCCCCCC(=O)N/N=C(\C)c1cccnc1`, 22.8%; to `Cc1cc(C(=O)N2CCCC(N3CCN(c4cccc(C(F)(F)F)c4)CC3)C2)nn1C` (configuration not stated), 5.35%.
As to `CC(Oc1ccc(Cl)cc1)C(=O)N(C)CC(=O)Nc1ccc(N2CCOCC2)cc1` (configuration not stated), the inhibition was -7.54%.
For `COc1ccc(C(=O)N/N=C/c2ccc(OC)c(CN3CCCc4ccccc43)c2)cc1`, the inhibition was 8.38%.
Next, `CC1=CC(C)(C)Nc2ccc(OC(=O)c3ccco3)cc21`: 4.65%; `O=C(Oc1cccc(OC(=O)c2ccco2)c1)c1ccco1`: 14.2%.
Next, `O=C(NCCCN1CCOCC1)Nc1ccc(Cc2ccc(NC(=O)NCCCN3CCOCC3)cc2)cc1`: -4.04%; `O=C(O)c1cccnc1SCC(=O)N1CCCc2ccccc21`: -17%; `COc1ccccc1N1CCN(C(=O)CNC(=O)c2ccc(Cl)cc2Cl)CC1`: 4.89%.
`CCn1c(/C=C/N(C)c2ccccc2)[n+](CC)c2ccc(Cl)cc21`: the inhibition was 0.68%.
For the compound `CC[n+]1c(/C=C/N(C)c2ccccc2)sc2ccc(Cl)cc21`, the inhibition is 0.95%.
Next, `CCCC(C)NC(=O)c1c2c(nc3ccccc13)CCC2` (configuration not stated): -4.36%; `O=C(Oc1cc2oc(=O)c3c(c2cc1Cl)CCCC3)c1cccs1`: 9.78%.
To `Cc1cc(OC(=O)c2ccco2)c2c3c(c(=O)oc2c1)CCC3` belongs -2.68%.
Next, `CN(C)c1c(N)c(=O)oc2ccccc12`: -9.33%.
Consider `COc1ccc(-c2nc3ccc(C)cn3c2NCc2ccccc2)cc1SC1CCCCC1`, for which the inhibition is 5.05%.
Take `CCCCNc1c(-c2ccc(OC)c(SC3CCCCC3)c2)nc2ccc(Cl)cn12`: the inhibition is 8.29%.
Next, `CN(CC(O)COCc1ccccc1F)C1CCCCC1` (configuration not stated): -0.04%; `O=C(O/N=C\c1ccc(N2CCCCC2)c([N+](=O)[O-])c1)c1c(F)cccc1F`: 2.52%.
Next, `Cc1ccc(C(=O)O/N=C\c2ccc(N3CCOCC3)c([N+](=O)[O-])c2)cc1`: 0.26%.
Next, `O=C(Cn1cnc([N+](=O)[O-])n1)c1ccccc1`: 0.7%; `COc1ccc(Nc2cc(Nc3cccc(OC)c3)ncn2)cc1`: 0.6%.
In the case of `O=C(O)c1cccc(N/N=C/c2ccc(OC(F)(F)F)cc2)c1`, the inhibition was 4.3%.
Next, `Cc1nc2scc(-c3ccc(C(C)C)cc3)c2c(=O)n1N`: 6.8%.
To `Cc1nc2scc(-c3ccc(Cl)cc3)c2c(=O)n1N` belongs -5.38%.
Turning to `CCOc1ccc(N2C(=O)CCC2=O)cc1`, the inhibition was -7.32%.
Regarding `C1=Nc2ccccc2CN1c1ccccc1`, the inhibition was -10.9%.
Next, `CCCc1cc(N2CCC(C(N)=O)CC2)nc(-c2ccccc2)n1`: 5.28%; `COc1ccc(/C=N/n2c(N)nc3ccccc32)cc1OC`: 4.73%; `Nc1nc2ccccc2n1/N=C/c1cccnc1`: -4.9%.

The record behind these values is PubChem BioAssay AID449762 (Southern Research Specialized Biocontainment Screening …, 2010).
